Measurements published in ChEMBL document CHEMBL3988442, “University of Dundee, Small-Polar-MMV Screening Library” (2021).

Each compound was assayed against T1, Aspartate--tRNA(Asp/Asn) ligase (Mycobacterium tuberculosis (strain ATCC 25618 / H37Rv)) (UniProt P9WFW3) (assay: Assay for Asp RNA synthetase-1 from Mycobacterium tuberculosis). Details: 30 µM.
T1 sequence (whole entry): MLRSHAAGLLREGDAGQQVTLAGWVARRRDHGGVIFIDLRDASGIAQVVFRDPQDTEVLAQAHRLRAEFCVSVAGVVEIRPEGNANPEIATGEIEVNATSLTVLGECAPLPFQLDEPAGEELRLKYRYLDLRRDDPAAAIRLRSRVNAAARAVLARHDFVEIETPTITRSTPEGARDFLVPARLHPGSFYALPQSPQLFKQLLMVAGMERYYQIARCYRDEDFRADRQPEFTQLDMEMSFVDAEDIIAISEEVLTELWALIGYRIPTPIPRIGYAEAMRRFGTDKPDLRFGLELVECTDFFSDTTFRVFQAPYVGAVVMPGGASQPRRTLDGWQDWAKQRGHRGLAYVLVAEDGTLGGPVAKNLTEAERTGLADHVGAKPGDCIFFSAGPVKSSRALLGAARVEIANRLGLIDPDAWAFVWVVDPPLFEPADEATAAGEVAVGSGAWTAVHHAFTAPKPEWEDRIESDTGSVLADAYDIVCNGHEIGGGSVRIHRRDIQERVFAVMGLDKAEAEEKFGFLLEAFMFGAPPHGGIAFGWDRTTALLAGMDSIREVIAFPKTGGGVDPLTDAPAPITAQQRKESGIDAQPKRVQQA
Assay type: functional
Design: scale not given: in the data most compounds retested in dose-response had high values
`Cc1cc(C)c(CNC(=O)N2CCN(c3ncccn3)CC2)c(=O)[nH]1` gave a Percent Effect of -0.7%. With `CCc1ncncc1C(=O)N1CCN(Cc2c(C)noc2C)CC1` the Percent Effect was 0.0281%. Compound `Cc1cc(C)n(Cc2cccc(C(=O)NCCN3CCOCC3)c2)n1` has a Percent Effect of 5.71%. `N#Cc1ccnc(N2CCN(CC(O)c3cccc(F)c3)CC2)c1` (stereo not given) gave a Percent Effect of 1.79%. In the case of `Cn1nnc2c1CCN(Cc1nccs1)C2COCc1ccccc1` (stereo not given), the Percent Effect is reported as 2.63%. `O=C(NCC1OCCc2cn(CC3CC3)nc21)c1ccsc1` (stereo not given) was tested, and the Percent Effect was -3.57%. Compound `Cc1nsc(NC(=O)N2CCN(Cc3ccc(F)cc3)C(=O)C2)n1` has a Percent Effect of 2.26%. For `Cc1oc(C)c(C(=O)NCc2ccccn2)c1C`, the Percent Effect was -4.72%. `c1coc(CN2Cc3nccn3CC(Cn3cncn3)C2)c1` (stereo not given) showed a Percent Effect of -0.866%. With `Cc1ccc(-c2ncc(C(=O)NCCNc3ncccn3)s2)c(C)c1` the Percent Effect was 7.92%. `Cc1cnn(CC2CCCCN2CC(=O)NCc2ccccn2)c1` (stereo not given) was tested, and the Percent Effect was -0.659%. `CC(C)c1noc(CCC(=O)NCC2CCOC2)n1` (stereo not given) gave a Percent Effect of -0.573%. In the case of `CN1CCN(Cc2cn3c(n2)CN(Cc2cccnc2)CC3)CC1`, the Percent Effect is reported as 1.94%. With `CN1CCCC1c1ccc(C(=O)N2CCc3ccccc3C2)s1` (stereo not given) the Percent Effect was -5.54%. In the case of `COc1ccc(CN2CCc3ncnc(OC(C)C)c3CC2)cc1`, the Percent Effect is reported as 8.01%. `O=C(NCCNCC1CNc2ccnn2C1)c1ccc(F)cc1` (stereo not given) gave a Percent Effect of -3.94%. In the case of `O=C1CC[C@@H]2[C@@H](CCN2C(=O)c2ccsc2)N1CC1CC1`, the Percent Effect is reported as -5.94%. `CCc1ccc(-n2c(=O)[nH]c3nc(N4CCSCC4)ncc3c2=O)cc1` showed a Percent Effect of 15.3%. `CNC(=O)CCNC(=O)c1cccc(Cn2nc(C)cc2C)c1` gave a Percent Effect of -3.31%. With `O=C(c1ccccc1OCC1CC1)N1CCCC(n2ccnc2)C1` (stereo not given) the Percent Effect was 6.48%. With `Cc1ccc(N2CC[C@H]3O[C@@H](C(=O)NCc4ccco4)CC[C@H]32)nn1` the Percent Effect was 12.5%. In the case of `Cc1nn2cccnc2c1C(=O)N1CCCC(Nc2ccccc2)C1` (stereo not given), the Percent Effect is reported as 1.98%. With `c1cc(CNCC2CNc3ccnn3C2)cc(N2CCCCC2)n1` (stereo not given) the Percent Effect was -2.55%. `Cn1cnnc1C1CCCN(C(=O)c2cnc3ccccc3n2)C1` (stereo not given) gave a Percent Effect of -1.76%. `CN(C)c1cncc(C2CCN(C(=O)CO)CC2)n1` showed a Percent Effect of 2.1%. Compound `Cc1nc(CN2CCCC(NCc3c(C)nc4sccn34)C2)no1` (stereo not given) has a Percent Effect of 2.46%. For `O=c1cc(Cn2cncn2)nc2n1CCCN(CC1CC1)C2`, the Percent Effect was -4.96%. In the case of `COc1ccccc1C(=O)NC(C)CC(=O)O` (stereo not given), the Percent Effect is reported as -5.28%. Work on `Cc1nc2c(c(C)c1CC(=O)Nc1cccc(C#N)c1)c(=O)[nH]n2C` yielded a Percent Effect of 4.67%. `O=c1cc2c(nn1CN1CCN(c3ccccc3)CC1)CCC2` was tested, and the Percent Effect was 6.3%. `Cn1nc2c(cc1=O)CN(Cc1nc(C(C)(C)C)no1)CC2` was tested, and the Percent Effect was 50.6%. In the case of `CCNc1cc2c(nn1)CCN(C(=O)c1cccc3c1OCCO3)C2`, the Percent Effect is reported as 7.68%. Work on `c1ccc2sc(N3CCOC(Cn4cccn4)C3)nc2c1` (stereo not given) yielded a Percent Effect of 6.21%. `FC(F)(F)c1cc(N2CCc3ncnc(NC4CC4)c3CC2)ncn1` showed a Percent Effect of 5.62%. In the case of `O=C(Cc1csc(-c2ccco2)n1)N1CCN(c2cnccn2)CC1`, the Percent Effect is reported as -2.43%. Work on `CC(c1ccc(Cl)cc1)N1CCN(CCS(C)(=O)=O)CC1` (stereo not given) yielded a Percent Effect of -1.84%. For `CC(C)c1cnc(CNc2c(F)cccc2-n2cccn2)o1`, the Percent Effect was -0.919%. `CCOc1ccnc(N2CCN(C(=O)c3cccnc3O)CC2)n1` was tested, and the Percent Effect was -5.14%. `Cc1noc(C2CCN(C(=O)c3c(C)noc3C)CC2)n1` gave a Percent Effect of 0.55%. With `CCc1ncnc2c1CCN(Cc1ccccn1)CC2` the Percent Effect was 0.378%.
